Hits are enriched below; roughly 1.1% of the tested compounds scored in any of these assays.
SRC1 inh: SRC1 coactivator transcriptional activity inhibitors, primary screen, cell-based, luminescence; hit rate 0.12% among 360,000; inhibition, % at 3.6 µM; Nuclear receptor coactivator 1 (Homo sapiens), Q15788; HEK293 GAL4-SRC1 luciferase reporter; AID 588354, 2011;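 active = inhibition above the campaign mean plus 3 SD, with each screening campaign given its own cutoff, cut at about 60% in these data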
COUP-TFII inh: NR2F2 transcriptional activity inhibitors, primary screen, cell-based, luciferase reporter, HEK293T, luminescence; COUP transcription factor 2 (Homo sapiens), P24468; HEK293T NGFI-A luciferase reporter; inhibition, % at 8.6 µM; hit rate 0.7% among 370,000; AID 686940, 2013;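 active = inhibition above a per-plate cutoff, mean inhibition of test wells between control levels plus 3 SD, cut at about 38% in these data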;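 also: cells cotransfected with COUP-TFII expression vector driving the NGFI-A reporter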
GalR3 antag: GalR3 antagonists in HEK293 cells, primary screen, cell-based, fluorescence readout; hit rate 0.44% among 360,000; AID 651719, 2012; inhibition, % at 3 µM; Galanin receptor type 3 (Homo sapiens), O60755; HEK293 GalR3-CNG cAMP membrane potential fluorescence; galR3 body fused to GalR1 C-terminus;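 active = inhibition above the screen-wide average plus 3 SD, cut at about 13% in these data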;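 also: forskolin and galanin both at EC90 stimulate the cells; cAMP rise reported by CNG channel membrane potential dye signal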
NCOA2 inhibitor: inhibition of GAL4-SRC2 driven luciferase reporter, primary screen, SRC2 inhibitor project, cell-based, luminescence | AID 651957, 2012 | hit rate 0.17% among 370,000 | inhibition, % at 9 µM | HEK293 GAL4-SRC2 luciferase reporter | Nuclear receptor coactivator 2 (Homo sapiens), Q15596;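 active = inhibition above the mean inhibition of all tested compounds plus 3 SD, set per campaign, cut at about 52% in these data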
LRH-1 inv ag: LRH-1 (NR5A2) inverse agonists, primary screen, cell-based, luminescence, HEK293T, StAR-luciferase reporter; Nuclear receptor subfamily 5 group A member 2 (Homo sapiens), O00482; LRH-1 transfected, 24 h; inhibition, % at 3.6 µM; hit rate 0.13% among 360,000;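 active = inhibition above the mean inhibition of all tested compounds plus 3 SD, cut at about 73% in these data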
Target sequence (O00482 whole entry, looked up): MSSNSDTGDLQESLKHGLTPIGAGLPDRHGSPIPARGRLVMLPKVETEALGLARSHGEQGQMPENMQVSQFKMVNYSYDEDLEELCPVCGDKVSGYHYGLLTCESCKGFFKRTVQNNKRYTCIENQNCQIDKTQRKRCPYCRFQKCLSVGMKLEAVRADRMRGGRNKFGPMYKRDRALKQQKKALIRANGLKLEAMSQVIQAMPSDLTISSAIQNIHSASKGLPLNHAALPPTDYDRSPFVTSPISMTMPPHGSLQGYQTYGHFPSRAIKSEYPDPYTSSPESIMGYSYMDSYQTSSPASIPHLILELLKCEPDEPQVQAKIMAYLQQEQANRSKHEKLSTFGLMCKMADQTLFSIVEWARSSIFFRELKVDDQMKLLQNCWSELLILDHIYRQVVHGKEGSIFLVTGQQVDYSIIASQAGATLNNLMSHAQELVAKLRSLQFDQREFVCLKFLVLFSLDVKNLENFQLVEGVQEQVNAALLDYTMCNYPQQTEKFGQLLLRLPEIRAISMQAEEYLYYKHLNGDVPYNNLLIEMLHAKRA
SRC3 inh: SRC3 coactivator transcriptional activity inhibitors, primary screen, cell-based, luminescence; HEK293 GAL4-SRC3 luciferase reporter; inhibition, % at 3.6 µM; hit rate 0.17% among 360,000; AID 588352, 2011;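 active = inhibition above a per-campaign cutoff, the mean of all compounds plus 3 SD, cut at about 60% in these data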;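 also: higher means less SRC3-driven luciferase light from the GAL4 reporter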
GalR3 antag conf: GalR3 antagonist hit confirmation, cell-based, fluorescence, triplicate. shares compounds with GalR3 antag. HEK293 GalR3 CNG cAMP biosensor, membrane potential fluorescence; galR3 fused to GalR1 carboxy tail; challenged with forskolin and galanin at EC90. inhibition, % at 3 µM. hit rate 59% among 1,600. AID 652245, 2013;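 active = inhibition above the primary screen's cutoff, the mean inhibition of all screened compounds plus 3 SD, cut at about 13% in these data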
CNG parental: nonspecific cAMP agonists in parental HEK-CNG cells, counter-screen for GalR3 antagonist project, cell-based, fluorescence, high throughput | activation, % at 3 µM | shares compounds with GalR3 antag | HEK293-CNG parental cells, cAMP membrane potential fluorescence; normalised: DMSO wells 0%, forskolin wells 100% | hit rate 10% among 1,600; in the data active = activation above about 1.3%
Numbers stand for hits; – = inactive; · = not tested or not shown.

SMILES	SRC1 inh	COUP-TFII inh	GalR3 antag	NCOA2 inhibitor	LRH-1 inv ag	SRC3 inh	GalR3 antag conf	CNG parental
O=c1[nH]c(=O)n(C2CC(O)C(CO)O2)cc1Br (stereo not drawn)	–	–	–	–	–	–	·	·
COCC1CCN(C(=O)c2cc(COc3ccc(F)cc3Cl)on2)C1 (stereo not drawn)	–	–	–	–	–	–	·	·
COC(=O)c1cc(-c2ccc3ccccc3c2)c(=O)n2c1CCC2	·	–	·	–	·	·	·	·
COc1cccc(C2C3=C(CC(C)(C)CC3=O)Nc3cc(OC)c(OC)cc32)c1 (stereo not drawn)	–	–	15	–	–	–	23	–
N#C/C(=C(/O)CCl)c1nnc2n1CCCCC2	–	–	–	–	–	–	·	·
O=C(Nc1ccccc1)c1ccc(S(=O)(=O)N2CCCCC2)cc1	–	–	–	–	–	–	·	·
C=CCOc1ccc(C[C@H](N)C(=O)NC[C@H]2O[C@@H](n3cnc4c(N)ncnc43)[C@H](O)[C@@H]2O)cc1	–	·	·	·	–	–	·	·
Nc1[nH]c(C(=O)c2ccccc2)c(-c2ccccc2Br)c1C(=O)c1cccs1	·	–	–	–	·	·	·	·
NC(Cc1ccc(O)cc1)C(=O)NN=Cc1ccccc1Cl (stereo not drawn)	·	–	–	–	·	·	·	·
Cc1cccc(OCCCN2CCC(C(O)(c3ccccc3)c3ccccc3)CC2)c1	·	–	–	–	·	·	·	·
COc1cc2c(cc1OC)C(c1ccc(C)cc1)NC(=O)C2 (stereo not drawn)	–	–	14	–	–	–	–	–
Nc1ncnc2c1ncn2[C@@H]1O[C@H](C(=O)N[C@H]2c3ccccc3C[C@H]2O)[C@@H](O)[C@H]1O	–	–	20	–	–	–	31	1.3
c1ccc(Cn2c(SC3CCCCC3)nnc2-c2cccnc2)cc1	·	–	·	–	·	·	·	·
CC(=O)Nc1ccc(S(=O)(=O)Oc2ccc(N3C(=O)C4CCCCC4C3=O)cc2)cc1 (stereo not drawn)	–	–	42	–	–	–	39	–
COc1ccc(C2=NN(c3nc(C(=O)O)cs3)C(O)(C(F)(F)F)C2)c(OC)c1 (stereo not drawn)	–	–	66	–	–	–	74	–
COC(=O)C1=C(C)N(Cc2ccc(C(F)(F)F)cc2)C(=NCc2ccccc2C(F)(F)F)NC1c1ccccc1C(F)(F)F (stereo not drawn)	·	–	–	–	·	·	·	·
CC(C)(C)NC(=O)COC(=O)c1snc(C(=O)NC2CCCCC2)c1N	–	67	101	–	–	–	123	–
Cc1sc2ncnc(NCC(c3ccccc3)N(C)C)c2c1C (stereo not drawn)	–	–	–	–	–	–	·	·
COc1ccc(CC2(CO)CCN(Cc3cnn(-c4ccc(F)cc4)c3)CC2)cc1	–	–	17	–	–	–	–	1.5
O=C(CSc1nc2ccccc2[nH]1)Nc1c(F)c(F)c(F)c(F)c1F	–	–	16	–	–	–	–	–
COc1ccc(C2NN=C(c3c[nH]c4ccccc34)C2O)cc1 (stereo not drawn)	–	–	–	–	–	–	·	·
COc1cc(CN(C)CC(=O)c2[nH]c(C)c(C(C)=O)c2C)ccc1OC(F)F	–	–	19	–	–	–	–	–
COc1ccc(CCC(=O)OCC(=O)Nc2sccc2C(N)=O)cc1OC	–	–	99	–	–	–	92	–
O=C(Nc1nccs1)C1(C(=O)C2CC2)CC(c2ccccn2)=NO1 (stereo not drawn)	·	–	·	–	·	·	·	·

Screens as filed in PubChem BioAssay.
